From PubChem BioAssay (NCI)
Compounds without any hit were thinned out: in the full panel of roughly 83,000, 20% have a hit.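 For each line, cells grew in 96-well plates with the test compound present at a single concentration for 48 hours.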

Columns and labels:
Experiment in all cases: NCI-60 one-dose screen, 48 h (100 = growth as untreated, 0 = no growth, -100 = all killed)
Conditions in all cases: 10 µM unless noted; active = growth percent below 10; inactive = the rest
NCI-H23 lung = system: NCI-H23 lung
NCI-H226 lung = system: NCI-H226 lung
NCI-H322M lung = system: NCI-H322M lung
HOP-62 NSCLC = system: HOP-62 NSCLC
NCI-H460 lung = system: NCI-H460 lung
NCI-H522 lung = system: NCI-H522 lung
A549/ATCC NSCLC = system: A549/ATCC NSCLC
786-0 renal = system: 786-0 renal
DU-145 prostate = system: DU-145 prostate
K-562 leukemia = system: K-562 leukemia
MALME-3M melanoma = system: MALME-3M melanoma
MDA-MB-231 breast = system: MDA-MB-231 breast
RXF 393 renal = system: RXF 393 renal
SF-268 CNS = system: SF-268 CNS
SF-295 CNS = system: SF-295 CNS
SF-539 CNS = system: SF-539 CNS
UACC-257 melanoma = system: UACC-257 melanoma
M14 melanoma = system: M14 melanoma
HCT-15 colon = system: HCT-15 colon
COLO 205 colon = system: COLO 205 colon

Measured: growth

CC(NC(=O)C(C)Oc1ccc(Cl)cc1Cl)C(=O)O (configuration not stated)
inactive: NCI-H23 lung 91.9% | NCI-H226 lung 92.9% | NCI-H322M lung 122% | HOP-62 NSCLC 94.5% | NCI-H460 lung 101% | NCI-H522 lung 83.6% | A549/ATCC NSCLC 116% | 786-0 renal 97.6% | DU-145 prostate 108% | K-562 leukemia 135% | MALME-3M melanoma 98.6% | MDA-MB-231 breast 96.8% | RXF 393 renal 120% | SF-268 CNS 102% | SF-295 CNS 97.8% | SF-539 CNS 102% | UACC-257 melanoma 94.6% | M14 melanoma 92.2%

CCOc1ccccc1C(=O)OCC(=O)Nc1cccc(S(=O)(=O)N(C)C)c1
inactive: NCI-H23 lung 101% | NCI-H226 lung 100% | NCI-H322M lung 124% | HOP-62 NSCLC 94.2% | NCI-H460 lung 102% | NCI-H522 lung 95.1% | A549/ATCC NSCLC 87.8% | 786-0 renal 109% | DU-145 prostate 115% | K-562 leukemia 104% | MALME-3M melanoma 81.5% | MDA-MB-231 breast 110% | RXF 393 renal 64.6% | SF-268 CNS 122% | SF-295 CNS 160% | SF-539 CNS 100% | UACC-257 melanoma 93.6% | M14 melanoma 107% | HCT-15 colon 123%

O=C1c2ccccc2-c2c1nc1ccccc1[n+]2[O-]
inactive: NCI-H23 lung 102% | NCI-H226 lung 106% | NCI-H322M lung 97% | HOP-62 NSCLC 102% | NCI-H460 lung 102% | NCI-H522 lung 93.1% | A549/ATCC NSCLC 108% | 786-0 renal 103% | COLO 205 colon 111% | DU-145 prostate 108% | MALME-3M melanoma 90.2% | MDA-MB-231 breast 108% | SF-268 CNS 98.2% | SF-295 CNS 108% | SF-539 CNS 101% | UACC-257 melanoma 107% | M14 melanoma 97.9% | HCT-15 colon 101%

Cc1ccc(NC(=O)COC(=O)c2ccc(S(=O)(=O)N3CCCCCC3)cc2)cc1
inactive: NCI-H23 lung 107% | NCI-H226 lung 90.8% | NCI-H322M lung 131% | HOP-62 NSCLC 96.4% | NCI-H460 lung 106% | NCI-H522 lung 96% | A549/ATCC NSCLC 97.2% | 786-0 renal 103% | DU-145 prostate 108% | K-562 leukemia 103% | MALME-3M melanoma 127% | MDA-MB-231 breast 101% | RXF 393 renal 88.9% | SF-268 CNS 94.6% | SF-295 CNS 88.9% | SF-539 CNS 105% | UACC-257 melanoma 94.3% | M14 melanoma 126% | HCT-15 colon 105%

O=C1OC(c2ccc(-c3ccccc3)cc2)=C/C1=C/c1cccs1
inactive: NCI-H23 lung 88.6% | NCI-H226 lung 63.6% | NCI-H322M lung 99.7% | HOP-62 NSCLC 101% | NCI-H460 lung 105% | NCI-H522 lung 63% | A549/ATCC NSCLC 83.6% | 786-0 renal 90.3% | DU-145 prostate 103% | K-562 leukemia 87.8% | MALME-3M melanoma 98.2% | MDA-MB-231 breast 75.3% | RXF 393 renal 84.6% | SF-268 CNS 88.5% | SF-295 CNS 95.8% | SF-539 CNS 106% | UACC-257 melanoma 106% | M14 melanoma 90.3% | HCT-15 colon 98.1%

COC(=O)[C@]1(CCSC)N[C@H](c2cn(-c3ccccc3)nc2C)[C@@H]2C(=O)N(c3ccc(C)cc3)C(=O)[C@@H]21
inactive: NCI-H23 lung 100% | NCI-H226 lung 129% | NCI-H322M lung 104% | HOP-62 NSCLC 99.5% | NCI-H460 lung 104% | NCI-H522 lung 89.6% | A549/ATCC NSCLC 90.5% | 786-0 renal 97.1% | COLO 205 colon 113% | DU-145 prostate 103% | MALME-3M melanoma 99% | MDA-MB-231 breast 104% | RXF 393 renal 133% | SF-268 CNS 98.2% | SF-295 CNS 97% | UACC-257 melanoma 102% | M14 melanoma 96.6% | HCT-15 colon 96.7%

S=C(c1ccccc1)N1CCN(c2cccc(Cl)c2)CC1
inactive: NCI-H23 lung 101% | NCI-H226 lung 99.3% | NCI-H322M lung 104% | HOP-62 NSCLC 102% | NCI-H460 lung 111% | NCI-H522 lung 87.5% | A549/ATCC NSCLC 87.8% | 786-0 renal 107% | COLO 205 colon 100% | K-562 leukemia 54.8% | MALME-3M melanoma 97.4% | MDA-MB-231 breast 105% | RXF 393 renal 108% | SF-295 CNS 82.9% | SF-539 CNS 105% | UACC-257 melanoma 103% | M14 melanoma 113% | HCT-15 colon 105%

CC12CCCCC1C(C(N)=O)C(=O)O2 (configuration not stated)
inactive: NCI-H23 lung 101% | NCI-H226 lung 118% | NCI-H322M lung 104% | HOP-62 NSCLC 109% | NCI-H460 lung 110% | NCI-H522 lung 108% | A549/ATCC NSCLC 106% | 786-0 renal 101% | COLO 205 colon 112% | K-562 leukemia 102% | MALME-3M melanoma 120% | MDA-MB-231 breast 101% | SF-295 CNS 109% | SF-539 CNS 112% | UACC-257 melanoma 107% | M14 melanoma 104% | HCT-15 colon 106%

Cc1nn(-c2ccc(Cl)cc2)c2nc3c(nc12)c(=O)oc1ccccc13
inactive: NCI-H23 lung 100% | NCI-H226 lung 128% | NCI-H322M lung 116% | HOP-62 NSCLC 107% | NCI-H460 lung 109% | NCI-H522 lung 101% | A549/ATCC NSCLC 95.4% | 786-0 renal 98.1% | COLO 205 colon 123% | DU-145 prostate 118% | MALME-3M melanoma 108% | MDA-MB-231 breast 110% | RXF 393 renal 136% | SF-268 CNS 104% | SF-295 CNS 92.7% | UACC-257 melanoma 104% | M14 melanoma 107% | HCT-15 colon 103%

O=C1CN(CO)C(=O)CN1CO
inactive: NCI-H23 lung 103% | NCI-H226 lung 113% | NCI-H322M lung 100% | HOP-62 NSCLC 106% | NCI-H460 lung 104% | NCI-H522 lung 98.9% | A549/ATCC NSCLC 103% | 786-0 renal 105% | COLO 205 colon 116% | DU-145 prostate 114% | MALME-3M melanoma 103% | MDA-MB-231 breast 108% | SF-268 CNS 105% | SF-295 CNS 101% | SF-539 CNS 115% | UACC-257 melanoma 99.8% | M14 melanoma 104% | HCT-15 colon 106%
